Assay in all cases: NCI-60 one-dose screen, 48 h (100 = growth as untreated, 0 = no growth, -100 = all killed)
What all share (conditions): 10 µM unless noted

For assay [1], the system named is SK-MEL-2 melanoma.
Assay [2] deals with EKVX NSCLC.
For assay [3], the system named is UO-31 renal.
Assay [4] concerns TK-10 renal.
Assay [5] relates to ACHN renal.
For assay [6], the system named is CAKI-1 renal.
In assay [7] the test system is A498 renal.
For assay [8], the system named is CCRF-CEM leukemia.
The test system of assay [9] is MOLT-4 leukemia.
Assay [10] has as its system SN12C renal.

About 83,000 compounds went through this panel and 20% of them were active in at least one assay; those are over-represented in the sample as a whole.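 Single-dose data. Exposure time 48 hours. Values below 10 considered active.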 A number with no mark means an inactive call. The source made the active and inactive calls.

Consider `CCC1C[N+]2=C(c3cc(OC)c(OC)cc3CC2)c2c1cc1n2CCc2cc(OC)c(OC)cc2-1` (configuration not stated), for which the growth in assay [1] was -1.15% (active); in assay [2], 57.9%; in [3], 90.3%; in assay [4], 82.9%; in assay [5], 96.9%; in assay [6], 87%. For the same compound, the figures for the growth in [7], in [8] and in assay [9] were 75%, 52.1% and 41.5%, respectively.

`OCCOSCCO`: the growth in assay [1] is 106%; in assay [10] it was 111%; in [3], 96.3%; in assay [4], 100%; in [5], 91.2%; in assay [6], 101%. Further, the growth in [7] was 120%; in [8], 107%; in assay [9], 104%.

`CC(=O)Nc1ccc(C(=O)CCl)cc1`: the growth in assay [1] was 96.6%; in assay [10], 90.6%; in assay [3], 54.2%; in assay [4], 43.8%; in [5], -58% (active); in [6], 38.6%. Moreover, the values for the growth in assay [7], in assay [8] and in assay [9] were 99.8%, -49.9% (active) and 73.6%, respectively.

Turning to `CC1CC(C)(C)OB(OC(C)CC(C)(C)OB2OC(C)CC(C)(C)O2)O1` (configuration not stated), the growth in assay [1] was 103%; in [10] it was 101%; in assay [3], 90.9%; in [4] it was 93.6%; in assay [5], 108%; in assay [6], 105%. Moreover, the growth in assay [7] was 118%; in [8], 104%; in [9], 99.2%.

As for `O=C(c1ccccc1)N(CCCl)C(=O)N(CCCl)C(=O)c1ccccc1`, the growth is 93.5% in [1]; 94.1% in assay [10]; 82.4% in [3]; 103% in assay [4]; 94.1% in [5]; 97.3% in assay [6]. For the same compound, the growth in assay [7] was 96.6%; in assay [8], 100%; in assay [9], 86.3%.

Turning to `O=C(Nc1ccc(Cl)c(Cl)c1)Nc1ccccc1O`, the growth in [1] was 77%; in [2], 80.4%; in [3], 55.8%; in assay [4], 116%; in assay [5], 76.5%; in assay [7] it was 106%. Further, the growth is 37.1% in assay [8] and 61.1% in assay [9].

Turning to `CCOC(=O)NC(/C=C/c1ccccc1)NC(=O)OCC`, the growth in assay [1] was 104%; in [10], 99%; in assay [3], 91.2%; in assay [4] it was 100%; in assay [5], 109%; in assay [6], 94.5%. In addition, the growth in assay [7] was 89.3%; in assay [8] it was 98.4%; in assay [9], 98.7%.

For `Cc1cc2cccnc2c2ncccc12`, the growth in assay [1] was 6.1% (active); in assay [2], 40.2%; in assay [3], 27%; in [4], 11.9%; in assay [5] it was 18.2%; in assay [6], 12.6%. Moreover, the growth in assay [7] is 23.6%; in [8] it was -11.8% (active); in assay [9], 5.73% (active).

Turning to `Nc1ccc(C(=O)/C=C/c2ccccc2)cc1`, the growth in [1] was 91.6%; in [10], 98.4%; in assay [3], 62.1%; in assay [4], 85.2%; in [5], 105%; in assay [6] it was 98.5%. Further, the growth in assay [7] is 101%; in assay [8], 58.7%; in assay [9], 75.4%.

Take `CC(=O)c1ccc2c(c1)CCc1ccccc1-2`: the growth was 110% in [1]; 109% in [10]; 105% in assay [3]; 99.9% in assay [4]; 108% in [5]; 101% in [6]. Besides, the growth in assay [7] was 63.1%; in assay [8], 109%; in assay [9], 114%.

`[Cl-].[Rh+3].c1ccc(-c2ccnc3c2ccc2c(-c4ccccc4)ccnc23)cc1.c1ccc(-c2ccnc3c2ccc2c(-c4ccccc4)ccnc23)cc1.c1ccc(-c2ccnc3c2ccc2c(-c4ccccc4)ccnc23)cc1`: the growth was 95.9% in assay [1]; 81.1% in [2]; 51.4% in assay [3]; 107% in assay [4]; 93.6% in [5]; 86.1% in assay [6]. Further, the results for the growth in assay [8] and in assay [9] were 76.2% and 104%, respectively.

For `N#C/C(=N\Nc1ccc(Cl)cc1)C(=O)C1CC1`, the growth in assay [1] is 11.8%; in assay [2] it was 32.2%; in assay [4] it was 52.9%; in [5], 69.1%; in assay [6], 49.1%; in assay [7], 43.4%. Moreover, the growth was 64.3% in [8] and 79.8% in [9].

Turning to `CCCC[n+]1c(/C=C\c2c(OC)cc(OC)cc2OC)ccc2ccccc21`, the growth in [1] is -44.7% (active); in [10], 3.62% (active); in assay [3] it was 1.45% (active); in assay [4], -12.7% (active); in assay [5], 9.92% (active); in [6] it was -41.6% (active). Besides, the values for the growth in assay [7], in [8] and in assay [9] were -23.4% (active), 1.26% (active) and -22.5% (active), respectively.

Turning to `CC[n+]1ccc(Nc2ccc(NC(=O)c3ccc(Nc4cc[n+](CC)c5ccc([N+](=O)[O-])cc45)cc3)cc2)cc1`, the growth in assay [1] was 111%; in assay [10], 86%; in assay [3] it was 91.4%; in [4] it was 152%; in assay [5] it was 96.9%; in [6], 94.2%. The growth in [7] was 103%; in assay [8] it was 89.1%; in assay [9] it was 93.3%.

As for `COc1ccc(C(Cn2ccnc2)Sc2ccc(Cl)c(Cl)c2)cc1` (configuration not stated), the growth is 104% in [1]; 88.6% in assay [10]; 45.2% in assay [3]; 96.7% in assay [4]; 83.4% in assay [5]; 62.3% in assay [6]. In addition, the growth in [7] is 67.8%; in [8], 79.3%; in assay [9], 64.1%.

(Values after PubChem BioAssay (NCI).)
